In article PMC5540273 (PLoS ONE, 2017):

How the values were obtained:
Settings in all cases: concentration: 1 μM,replicates: in singlicate; n = 1
[1] = test system: MAPKAPK5
[2] = test system: MARK1
[3] = test system: MARK2
[4] = test system: MARK3
[5] = test system: MARK4
[6] = test system: MAST1
[7] = test system: T1, MEK1
T1 construct: gene MAP2K1

[8] = test system: T2, MEK2
T2 construct: gene MAP2K2

[9] = test system: T3, MEK3
T3 construct: gene MAP2K3

[10] = test system: T4, MEK4
T4 construct: gene MAP2K4

[11] = test system: T5, MEK5
T5 construct: gene MAP2K5

[12] = test system: T6, MEK6
T6 construct: gene MAP2K6

[13] = test system: MELK
[14] = test system: MERTK
[15] = test system: MET
[16] = test system: T7, MINK
T7 construct: gene MINK1

[17] = test system: MKK7
[18] = test system: MKNK1
[19] = test system: MKNK2
[20] = test system: T8, MLCK
T8 construct: gene MYLK3
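Note: KINOMEscan kinase panel screen.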

SMILES | %Inh [1] [%] | %Inh [2] [%] | %Inh [3] [%] | %Inh [4] [%] | %Inh [5] [%] | %Inh [6] [%] | %Inh [7] [%] | %Inh [8] [%] | %Inh [9] [%] | %Inh [10] [%] | %Inh [11] [%] | %Inh [12] [%] | %Inh [13] [%] | %Inh [14] [%] | %Inh [15] [%] | %Inh [16] [%] | %Inh [17] [%] | %Inh [18] [%] | %Inh [19] [%] | %Inh [20] [%]
O=C(NCC1CC1)c1ccc(-c2cc(C(=O)NC3CC3)ccc2F)cc1 [GW810445] | 0 | 0 | 0 | 0 | 2 | 36 | 2 | 13 | 0 | 0 | 0 | 5 | 17 | 0 | 0 | 0 | 8 | 3 | 0 | 0
Cn1ccc2ncnc(Oc3ccc(NC(=O)Nc4cc(C(C)(C)C)on4)c(Cl)c3)c21 | 50 | 4 | 0 | 0 | 14 | 0 | 23 | 41 | 15 | 9 | 71 | 7 | 20 | 94.8 | 48 | 91.6 | 0 | 3 | 90 | 7
COc1cc(Nc2nccc(N3CCC(NC(=O)c4cccc(C#N)c4)C3)n2)cc(OC)c1OC (stereo not drawn) [GSK1379751] | 0 | 100 | 0 | 0 | 100 | 0 | 0 | 0 | 0 | 19 | 85 | 0 | 0 | 9 | 6 | 0 | 16 | 0 | 67 | 0
CSc1nccc(-c2c(-c3ccc(F)cc3)ncn2CCCN2CCOCC2)n1.Cl [SB-217146] | 0 | 15 | 0 | 40 | 20 | 6 | 30 | 43 | 33 | 16 | 36 | 15 | 0 | 5 | 0 | 26 | 0 | 0 | 0 | 0
CC(C(=O)NC1CCN(c2ccnc(Nc3ccc(F)cc3)n2)C1)c1ccc(Cl)cc1 (stereo not drawn) [GSK1379713] | 18 | 0 | 0 | 0 | 1 | 11 | 0 | 0 | 0 | 10 | 7 | 0 | 0 | 0 | 0 | 0 | 0 | 5 | 0 | 0
COC(=O)c1cccc(NC(=O)NC2CCN(c3ccnc(Nc4cc(OC)c(OC)c(OC)c4)n3)C2)c1 (stereo not drawn) [GSK1379767] | 0 | 0 | 0 | 0 | 7 | 15 | 0 | 17 | 0 | 26 | 98.8 | 4 | 0 | 40 | 19 | 3 | 21 | 12 | 32 | 12
Cc1cccc2c(-c3ccncc3)c(-c3ccc(F)cc3)nn12.Cl [GW461487] | 0 | 0 | 0 | 0 | 0 | 0 | 39 | 0 | 0 | 52 | 6 | 0 | 0 | 5 | 0 | 30 | 0 | 1 | 0 | 0
Cc1ccc(C(=O)Nc2ccc(Oc3ccc4nc(NC(=O)C5CC5)cn4c3)c(F)c2)c(=O)n1-c1ccccc1 | 0 | 0 | 0 | 32 | 15 | 31 | 0 | 29 | 0 | 0 | 98.9 | 0 | 37 | 99.2 | – | 0 | 0 | 88 | 94.2 | 0
O=C(Nc1ccc(Oc2ccc3nc(NC(=O)C4CC4)cn3n2)c(F)c1)c1cccn(-c2ccccc2)c1=O | 0 | 0 | 0 | 29 | 0 | 10 | 0 | 25 | 0 | 0 | 97 | 0 | 18 | 96 | – | 0 | 0 | 20 | 92.5 | 0
CS(=O)c1ccc(-c2coc3ccc(-c4n[nH]c(=O)o4)cc23)cc1 (stereo not drawn) | 11 | 15 | 23 | 0 | 22 | 6 | 17 | 18 | 25 | 43 | 17 | 0 | 0 | 0 | 22 | 7 | 1 | 9 | 11 | 32
